697 NFkB inh – inhibitors of PMA/ionomycin-induced NF-kB reporter, 697 cells, primary screen, B-cell NF-kB inhibitor project, cell-based, luminescence, uHTS; inhibition, % at 4 µM; hit rate 0.33% among 330,000; 697 B-cell NF-kB luciferase reporter, 16 h; AID 435022, 2010; in the data active = inhibition above about 35%
Jurkat NFkB inh – inhibitors of induced NF-kB luciferase reporter, primary screen, TCR NF-kB activation inhibitor project, cell-based, luminescence, uHTS; Jurkat, PMA/ionomycin-induced NF-kB luciferase reporter; inhibition, % at 4 µM; hit rate 0.53% among 330,000; in the data active = inhibition above about 50%
Beta cell apopt – inhibitors of cytokine-induced beta cell apoptosis, primary screen, luminescence. INS-1E cytokine-induced death, ATP luminescence, 48 h; percent of positive-control rescue, neutral wells zero. protection from apoptosis, % (concentration not given with the values). hit rate 0.8% among 300,000. AID 435005, 2010;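 active = Every replicate reaches about 75%, or at least half do and their mean reaches it too, limit read from the data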;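 note: higher means more ATP so stronger rescue from cytokine killing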
A1 inh – caspase 3/7 activation in MEF A1-2A-BIM cells, primary screen, A1 inhibitor project, cell-based, luminescence, HTS. Caspase-Glo 3/7 luminescence, 3 h; percent of clofoctol response, vehicle zero. hit rate 0.066% among 330,000. caspase activation, % (test concentration not listed). AID 2462, 2010;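 active = over half of replicate activation scores above 10%, or exactly half above 10 with the replicate mean above 10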
Mdm2 MdmX PPI – inhibitors of human Mdm2-MdmX association, primary screen, cell-based, luminescence, split luciferase, SaOS-2, uHTS; Protein Mdm4 (Homo sapiens) + E3 ubiquitin-protein ligase Mdm2 (Homo sapiens), …; SaOS-2 split-luciferase Mdm2/MdmX complementation; inhibition, % at 8 µM; hit rate 3% among 330,000;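 active = inhibition of at least 50% at 8 µM in the primary screen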
Target sequence (O15151 whole entry, looked up): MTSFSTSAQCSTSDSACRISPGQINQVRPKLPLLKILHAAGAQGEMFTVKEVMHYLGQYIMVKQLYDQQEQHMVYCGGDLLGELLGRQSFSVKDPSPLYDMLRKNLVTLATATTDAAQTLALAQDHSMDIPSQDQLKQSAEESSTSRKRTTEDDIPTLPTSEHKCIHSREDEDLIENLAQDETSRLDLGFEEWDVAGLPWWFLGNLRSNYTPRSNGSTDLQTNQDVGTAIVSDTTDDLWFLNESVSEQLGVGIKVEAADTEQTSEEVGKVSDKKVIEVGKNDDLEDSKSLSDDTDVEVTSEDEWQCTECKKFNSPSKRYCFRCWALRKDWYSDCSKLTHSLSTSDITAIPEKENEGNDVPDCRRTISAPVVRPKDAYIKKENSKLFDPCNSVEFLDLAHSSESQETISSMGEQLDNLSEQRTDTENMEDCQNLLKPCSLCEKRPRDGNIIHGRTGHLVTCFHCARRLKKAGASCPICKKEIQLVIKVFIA
Target sequence (Q00987 whole entry, looked up): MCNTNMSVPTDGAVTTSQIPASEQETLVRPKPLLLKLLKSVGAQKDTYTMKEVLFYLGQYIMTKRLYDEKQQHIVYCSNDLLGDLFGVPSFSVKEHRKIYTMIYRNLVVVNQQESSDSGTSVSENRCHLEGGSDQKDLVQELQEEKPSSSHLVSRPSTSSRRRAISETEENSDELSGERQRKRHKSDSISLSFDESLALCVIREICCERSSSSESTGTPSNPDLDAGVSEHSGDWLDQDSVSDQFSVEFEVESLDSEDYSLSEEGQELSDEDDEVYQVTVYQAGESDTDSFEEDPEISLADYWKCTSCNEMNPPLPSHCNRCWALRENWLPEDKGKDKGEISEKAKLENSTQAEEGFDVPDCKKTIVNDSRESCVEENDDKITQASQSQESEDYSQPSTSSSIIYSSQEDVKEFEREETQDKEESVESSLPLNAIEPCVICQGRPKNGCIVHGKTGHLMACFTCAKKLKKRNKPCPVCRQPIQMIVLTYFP
NTR1 agonist – agonists of human NTR1, primary screen, imaging, U2OS cells, beta-arrestin-GFP, high content; hit rate 0.17% among 330,000; AID 493036, 2011; activation, % at 20 µM; NTR1-U2OS beta-arrestin-GFP spot imaging, agonist mode;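 active = activation at or above 40% of the spot to cytoplasm intensity ratio, with at least 20 cells analyzed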
Mdm2-MdmX conf – Mdm2-MdmX complex disruptors, retested hits, confirmation, luminescence, single concentration. shares compounds with Mdm2 MdmX PPI. Mdm2-MdmX binding, luminescent assay. inhibition, % at 8 µM. hit rate 55% among 10,000; in the data active = inhibition above about 40%
Full FLuc ctr – full-length luciferase signal inhibition, confirmation, counter-screen for Mdm2/MdmX interaction inhibitor project, cell-based, single concentration, SaOS-2 | shares compounds with Mdm2 MdmX PPI | SaOS-2 full-length luciferase counterscreen, luminescence | inhibition, % at 8 µM | hit rate 77% among 6,200 | AID 504607, 2011;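 active = mean inhibition at 8 µM reaching about 37%, which flags the compound as non-specific, limit read from the data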;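 note: p53-null SaOS-2 cells with luciferase driven by a doxycycline-inducible promoter; compound on cells about two nights before reading with doxycycline added after day one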
A number is an active result; . = inactive; ? = inconclusive; / = no result given. An excerpt weighted towards active compounds, which were near 3.8% of everything screened.

SMILES | 697 NFkB inh | Jurkat NFkB inh | Beta cell apopt | A1 inh | Mdm2 MdmX PPI | NTR1 agonist | Mdm2-MdmX conf | Full FLuc ctr
Cc1ccc(NS(=O)(=O)c2cc(NC(=O)c3ccc4c(c3)NC(=O)CS4)ccc2C)c(C)c1 | . | . | . | . | . | . | / | /
COc1cc2cc(CN(CCc3cccc(C)c3)C(=S)NCCCN(C)C)c(=O)[nH]c2cc1OC | . | . | . | . | 52 | . | . | /
COc1cc(SC)ccc1C(=O)N1CCN(S(=O)(=O)/C=C/c2ccccc2)CC1 | . | . | / | / | . | . | / | /
COc1ccc(-n2nc3c(N4CCC(C(=O)NCC(C)c5ccccc5)CC4)nnc(C)c3c2C)cc1 (centres undefined) | . | . | . | . | 70 | . | . | /
CC(Oc1ccccc1F)c1nnc(SCC(=O)c2c(N)n(C3CC3)c(=O)[nH]c2=O)o1 (centres undefined) | . | . | . | . | . | . | / | /
Cc1cc(-c2n[nH]c(=S)n2Cc2ccco2)n(C)n1 | . | . | . | . | 62.3 | . | . | /
COc1ccc(OC(=O)N2CCOCC2)cc1 | . | . | . | . | . | . | / | /
Cc1ccc(S(=O)(=O)CCc2nnc(NC(=O)CCl)s2)cc1C | . | . | . | . | 75 | . | . | /
COc1ccc(/C(N)=N/OC(=O)c2ccc(OC)c([N+](=O)[O-])c2)cc1OC | . | . | . | . | 71 | . | . | /
CCOC(=O)c1cnc(Nc2nc3ccccc3o2)nc1C | . | . | . | . | 57.3 | . | 58.2 | 43.5
Cc1cccc(NC(=O)c2cc(-c3cccnc3)nc3c(C)cccc23)n1 | . | . | . | . | 50.3 | . | . | /
O=C(Cn1c(=O)oc2cc(S(=O)(=O)N3CCCCC3)ccc21)N1CCc2ccccc21 | . | . | . | . | 59 | . | . | /
CCN(CC)S(=O)(=O)c1cc(NC(=O)c2cc(-c3ccccn3)nc3ccccc23)ccc1C | . | . | . | . | 52 | . | . | /
O=C(CCl)N1N=C(c2ccco2)CC1c1ccco1 (centres undefined) | . | . | / | . | 97 | . | 49 | .
CC1CC(C)CN(C(=O)COC(=O)c2ccc(S(=O)(=O)N(C)c3ccccc3)cc2)C1 (centres undefined) | . | . | . | . | . | . | / | /
O=C1c2ccccc2NC(c2ccc(-c3ccc(Br)cc3)o2)N1O (centres undefined) | . | . | . | . | 72.6 | . | 56.0 | .
COc1ccc(C[C@H]2CN3C(=NC[C@@H]3Cc3ccc(O)cc3)N2C[C@H](C)NC(=O)c2ccc(C)c(Br)c2)cc1 | . | . | . | . | 86.3 | . | . | /
COc1cc(OC)c(OC)cc1/C=N/N(C)c1ccccc1 | . | . | . | . | . | . | / | /
Oc1c(C(Nc2cccc(C(F)(F)F)c2)c2ccncc2)ccc2cccnc12 (centres undefined) | . | . | 78.8 | . | 60.5 | . | 49.0 | .
CC1CCC(C(C)C)C(OC(=O)Cn2c(-c3ccccc3)[n+](C)c3ccccc32)C1 (centres undefined) | . | . | 104 | . | 93 | . | 94 | 38
Cc1ccc(NC(=O)c2cc(S(=O)(=O)N3CCc4ccccc43)cn2C)cc1C | . | . | . | . | 55 | . | . | /
Cc1ccc(CNC(=O)COc2ccc(C(=O)c3ccc(F)cc3)cc2)cc1 | . | . | . | . | 51 | . | 54 | 64
COc1ccc(CNC(=O)CN(C(=O)c2csnn2)c2ccccc2F)cc1 | . | . | . | . | . | . | / | /
CSc1ccc(S(=O)(=O)N2CCC(C(=O)NC3CC3)CC2)cc1 | . | . | . | . | . | . | / | /
CCOC(=O)C1CCN(C(=O)c2ccc3c(=O)n4nc(Nc5cc(C)ccc5C)sc4nc3c2)CC1 | . | . | . | . | . | . | / | /
SMILES | 697 NFkB inh | Jurkat NFkB inh | Beta cell apopt | A1 inh | Mdm2 MdmX PPI | NTR1 agonist | Mdm2-MdmX conf | Full FLuc ctr
CC(C)(C)CN1C(=O)C(=O)NC[C@@H]1CCCCN | . | . | . | . | . | . | / | /
O=C(Nc1ccccc1N1CCCCC1)C1CCN(S(=O)(=O)c2ccccc2C(F)(F)F)CC1 | . | . | . | . | . | . | / | /
Cc1nn(-c2ccc(Cl)cc2)c(Cl)c1/C=N/NC(=O)c1ccc(NS(=O)(=O)c2cccs2)cc1 | . | . | . | . | . | . | / | /
Cc1cc(=O)oc2cc(Oc3ncccc3[N+](=O)[O-])ccc12 | . | . | . | . | . | . | / | /
O=c1cc(O)c2sc(Nc3ccc(Cl)c(F)c3)nc2[nH]1 | . | . | . | . | 72 | . | 56 | 45
COc1cc(Nc2c3ccccc3nc3ccccc23)cc(OC)c1OC | . | . | . | ? | 86 | . | 55 | 62
O=C(NCCC1CCCCN1S(=O)(=O)c1ccccc1)C(=O)NCc1cccnc1 (centres undefined) | . | . | / | . | . | . | / | /
COc1cc(Br)ccc1NC(=O)c1ccccc1-c1ccccc1C(=O)O | . | . | / | . | . | . | / | /
COc1ccc(CN(C)C(=O)c2ccc(OCC(=O)Nc3cccc(C(F)(F)F)c3)c(OC)c2)c(OC)c1 | . | . | . | . | . | . | / | /
Cc1ccc(S(=O)(=O)Nc2ccc3c(c2)C(=O)NC3=O)cc1[N+](=O)[O-] | . | . | . | . | . | . | / | /
Cc1ccc(N(Cc2cc(=O)[nH]c3ccccc23)C(=O)CCl)c(C)c1 | . | . | . | . | 100 | . | 100 | 54
O=c1cc(C(Cl)(Cl)Cl)oc2c1ccc1ccccc12 | . | . | . | . | 98 | . | 86 | 52
CC(Oc1ccc2ccc(=O)oc2c1)C(=O)NC1CC(C)(C)NC(C)(C)C1 (centres undefined) | . | . | . | . | . | . | / | /
CCCCCCOc1ccc(/C(C)=N/NC2=NCCN2)cc1 | . | . | . | . | 90.2 | . | . | /
Cc1cc(-c2n[nH]c(=S)n2Cc2ccco2)nn1C | . | . | . | . | . | . | / | /

Screening results from PubChem BioAssay.
